Screens as filed in PubChem BioAssay.
Shown is part of a subset that was picked to be rich in hits.
TDP1 cell CPT: DT40-hTDP1 cell growth loss with CPT | actives 12% (n = 420,000) | chicken DT40 Tdp1-/-;hTDP1 cells + 20 nM CPT, ATP luminescence, 48 h | AID 686979 | Potency, µM (series often up to 46.2 µM), actives largely listed as inhibitors; also: nearly all actives have a fitted effect of over 55% in size
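Chicken DT40 Tdp1-/- cells stably complemented with human TDP1 were seeded at 400 cells/well in medium containing 20 nM camptothecin, exposed to pin-transferred compounds, and grown at 37 °C for at least 48 hr. Viability was read as ATP luminescence.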
IL1B secr inh: blocks inflammasome-driven IL-1 beta release; actives 4.7% (n = 360,000); THP-1 LPS/ATP IL-1B secretion, AlphaLISA, 16 h; stronger effect = lower value; activity change, % at 57.5 µM; AID 743279; in the data active = activity change below about -50%; inconclusive = mostly about -30% to -49%
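THP-1 cells pretreated 1 hr with compounds (up to 57.5 uM final), then stimulated with LPS (250 ng/mL final) plus ATP (1.25 mM final); secreted IL-1B measured by AlphaLISA after 16 hr, decreased signal indicating inhibition.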
HT1080 IDH1KD tx: HT-1080 IDH1 knockdown cell toxicity (counter line); HT-1080 IDH1 knockdown viability, ATP luminescence, 48 h; Potency, µM (top dose mostly 46.1 µM), usual class: cytotoxic; actives 2% (n = 360,000)
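IDH1KD HT-1080 cells, 750/well, RPMI + 5% FBS; compound pinned after 2 h settling; 48 h, 37 °C; CellTiter-Glo luminescence; % activity normalised to DMSO and no-cell wells; curves fitted, classed by r2 and efficacy.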
ALOX12 inh: ALOX12 (human) lipoxygenase inhibition; actives 1.1% (n = 580,000); Potency, µM (highest dose often 108 µM), actives largely listed as inhibitors; P18054; purified 12hLO, xylenol orange hydroperoxide absorbance; AID 1671190
Target sequence (P18054 whole entry, looked up): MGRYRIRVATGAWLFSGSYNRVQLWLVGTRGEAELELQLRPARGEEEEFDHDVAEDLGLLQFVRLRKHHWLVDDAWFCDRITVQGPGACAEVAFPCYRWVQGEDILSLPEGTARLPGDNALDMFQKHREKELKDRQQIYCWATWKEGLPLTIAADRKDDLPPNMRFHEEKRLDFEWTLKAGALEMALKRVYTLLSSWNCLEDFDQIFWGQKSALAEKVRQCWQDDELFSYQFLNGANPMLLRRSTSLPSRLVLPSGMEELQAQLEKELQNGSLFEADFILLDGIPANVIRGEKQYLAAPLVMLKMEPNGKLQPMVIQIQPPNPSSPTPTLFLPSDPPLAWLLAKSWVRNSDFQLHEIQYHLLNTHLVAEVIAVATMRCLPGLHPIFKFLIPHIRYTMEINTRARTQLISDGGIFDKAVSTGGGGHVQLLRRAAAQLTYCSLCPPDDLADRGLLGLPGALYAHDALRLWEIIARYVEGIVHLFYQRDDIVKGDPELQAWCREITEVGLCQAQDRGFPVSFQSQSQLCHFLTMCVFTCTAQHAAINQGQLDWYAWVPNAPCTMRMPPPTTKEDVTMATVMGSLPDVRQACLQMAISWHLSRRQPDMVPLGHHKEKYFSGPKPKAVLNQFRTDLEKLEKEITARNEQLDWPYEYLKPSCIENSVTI
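Purified human 12hLO (150 nM final) in 25 mM Hepes, 0.01% Triton X-100, pH 7.0 was preincubated 15 min at room temperature with compound. Then 40 uM arachidonic acid was added, 30 min. Hydroperoxide was read by Fe-XO absorbance ratio 573/405 nm.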
HT1080-NT tox: kills 2HG-producing HT-1080-NT fibrosarcoma cells. Potency, µM (titrated, usually from 46.1 µM), hits mostly cytotoxic. HT-1080-NT fibrosarcoma viability, CellTiter-Glo ATP luminescence, 48 h. actives 1.6% (n = 360,000). AID 686970;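 also: NT is the 2HG producing partner of a matched IDH1 knockdown line; nearly all actives have a fitted effect of over 55% in size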
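Fibrosarcoma NT cells, 750 per well in 5% FBS RPMI, were exposed to compound for 48 hours. Viability: CellTiter-Glo luminescence.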
TDP1 cell noCPT: qHTS for Inhibitors of human tyrosyl-DNA phosphodiesterase 1 (TDP1): qHTS in cells in absence of CPT | AID 686978, 2013 | Potency, µM (titrated, usually from 46.2 µM), usual class: inhibitors | DT40 Tdp1-/- hTDP1 cells, no CPT, ATP luminescence, 48 h | actives 15% (n = 420,000); also: nearly all actives have a fitted effect of over 55% in size
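Stably hTDP1-transfected Tdp1-null chicken DT40 cells were treated with library compounds minus camptothecin and grown for at least 48 hr at 37 °C, after which cellular ATP was quantified by luminescence.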
Each line names hits and unclear results; the compound was inactive in the other large screens. Unless noted, calls follow the shape of the dose curve; as a rule, active = well fitted curve in the direction sought with a large enough effect; inconclusive = small, poorly fitted or top-dose-only effect, or another doubt; inactive = no such curve, though single readings can be large; an effect the other way counts as inactive or inconclusive.

Cc1ccc(C(=O)Nc2ncc(Cc3ccccc3)s2)o1	none (no result: HT1080 IDH1KD tx, HT1080-NT tox)
Cc1ccccc1C(=O)Nc1ccc(Cl)cn1	TDP1 cell CPT 16µM, TDP1 cell noCPT 21µM
Cc1ccccc1CN1C(=O)C(O)(CC(=O)c2cccc(Br)c2)c2ccccc21 (stereo not drawn)	TDP1 cell noCPT 5.2µM (no result: IL1B secr inh, HT1080 IDH1KD tx, HT1080-NT tox)
Cc1nn(-c2cccc(Br)c2)c(C)c1[C@@H]1C=C[C@@H](NCc2cccc(C#N)c2)C1	none (no result: TDP1 cell CPT, IL1B secr inh, HT1080 IDH1KD tx, HT1080-NT tox, TDP1 cell noCPT)
COc1cccc(-c2nn(-c3ccc(C)cc3)cc2C(=O)N(C)CC(=O)Nc2cccc(F)c2)c1	TDP1 cell CPT 18µM, HT1080 IDH1KD tx inconclusive, TDP1 cell noCPT inconclusive
COC(=O)C1CCN(C(=O)Cc2c(OC)ccc3cc(Br)ccc23)CC1	TDP1 cell CPT 18µM, TDP1 cell noCPT inconclusive
COc1cc(CN2CCCC(C(=O)Nc3ccccc3Oc3cccnc3)C2)ccc1F (stereo not drawn)	TDP1 cell CPT inconclusive, TDP1 cell noCPT 16µM
Cn1nc(C2CCN(C(=O)c3cnccn3)CC2)c2c1CCOC2	none (no result: TDP1 cell CPT, IL1B secr inh, HT1080 IDH1KD tx, HT1080-NT tox, TDP1 cell noCPT)
Cc1cc(N)n2nc(C)c(-c3ccc(Cl)cc3)c2n1	TDP1 cell CPT inconclusive, HT1080 IDH1KD tx inconclusive, HT1080-NT tox inconclusive, TDP1 cell noCPT inconclusive
COc1ccc(C(C[N+](=O)[O-])c2c(-c3ccccc3)cc3ccccn23)c(OC)c1 (stereo not drawn)	TDP1 cell CPT 2.9µM, HT1080 IDH1KD tx inconclusive, ALOX12 inh 1.6µM, HT1080-NT tox inconclusive, TDP1 cell noCPT 5.2µM
N#Cc1ccc(N2CCN(CCCOCC(F)(F)F)CC2)c([N+](=O)[O-])c1	none (no result: TDP1 cell CPT, IL1B secr inh, HT1080 IDH1KD tx, HT1080-NT tox, TDP1 cell noCPT)
O=C(c1ccc(F)cc1)N1CCN(c2cc(N3CCCCC3)c(F)cc2[N+](=O)[O-])CC1	TDP1 cell CPT inconclusive, IL1B secr inh -82.8, HT1080 IDH1KD tx inconclusive, TDP1 cell noCPT inconclusive
COc1cc(OC)cc(-c2c(-c3ccc(F)cc3)c3cc(-c4cnc(OC)nc4)ccc3n2C)c1	TDP1 cell CPT 16µM, TDP1 cell noCPT 13µM
CC(C)C[C@H]1CN=C(N(C)C)N1CCc1cccc(F)c1	none
O=C(c1cn[nH]c1-c1ccc(Cl)cc1)N1CCC2(CC1)OCCO2	none (no result: TDP1 cell CPT, IL1B secr inh, HT1080 IDH1KD tx, HT1080-NT tox, TDP1 cell noCPT)
COc1cccc(-c2cccc(NC(=O)C3CCN(Cc4cccc(C)n4)CC3)c2)c1	none
COc1cc(C(=O)C(=O)N2CCN(c3ccc(C)cc3)CC2)cc2ccccc12	TDP1 cell CPT 15µM, HT1080 IDH1KD tx inconclusive, ALOX12 inh inconclusive, TDP1 cell noCPT 15µM
CCCOc1c(Br)cc(C(=O)Oc2cc(C(=O)OC)cc(C(=O)OC)c2)cc1OC	none (no result: TDP1 cell CPT, IL1B secr inh, HT1080 IDH1KD tx, HT1080-NT tox, TDP1 cell noCPT)
COc1ccc(C(=O)/C=C/c2ccccc2C(F)(F)F)cc1F	none (no result: TDP1 cell CPT, IL1B secr inh, HT1080 IDH1KD tx, HT1080-NT tox, TDP1 cell noCPT)
CNC[C@@H]1OCc2cnnn2CCCC(=O)N([C@H](C)CO)C[C@H]1C	none
Cc1ccc(Nc2nc(N)nc(CSc3nc(C)cc(C)n3)n2)cc1	ALOX12 inh inconclusive
OCCN1CCN(c2nc(-c3ccccc3)c3cc(Br)ccc3n2)CC1	TDP1 cell CPT inconclusive, IL1B secr inh -79, HT1080 IDH1KD tx 23µM, HT1080-NT tox inconclusive, TDP1 cell noCPT 9.2µM
CC(=O)c1cccc(Nc2nc(-c3ccc(C)cc3)nc3ccccc23)c1	none (no result: TDP1 cell CPT, IL1B secr inh, HT1080 IDH1KD tx, HT1080-NT tox, TDP1 cell noCPT)
O=C(Nc1ncc(Cc2ccc(SC(F)F)cc2)s1)c1ccccc1	TDP1 cell CPT 2.91µM, HT1080 IDH1KD tx 6.51µM, HT1080-NT tox 4.61µM, TDP1 cell noCPT 2.31µM
COc1ccc(NC(=O)CN(C)C(=O)c2cc(-c3ccccc3)nc3ccccc23)cc1	TDP1 cell CPT inconclusive, IL1B secr inh inconclusive, ALOX12 inh inconclusive, TDP1 cell noCPT 15µM
O=C(Nc1ccccc1C(=O)NCCCN1CCOCC1)c1ccc(F)cc1	IL1B secr inh inconclusive
Cc1cccc(NC(=O)Cn2ccn3nc4c(c3c2=O)CCCC4)c1C	none (no result: TDP1 cell CPT, IL1B secr inh, HT1080 IDH1KD tx, HT1080-NT tox, TDP1 cell noCPT)
